The panel holds about 79,000 compounds, 15% with a hit somewhere; the sample as a whole holds those more often. A number with no mark means an inactive call. Calls of active or inactive are those of the source. Rule as the data show it: active = growth inhibition above about 70%; inactive = the rest.
Columns and labels:
[1] = NCI Yeast Anticancer Drug Screen. Data for the rad50 strain (AID 155);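 also: 0% = growth of vehicle-only cultures of the same strain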; details: S. cerevisiae rad50 strain growth inhibition, hits give high values
In short: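 Vehicle-treated cultures provide the reference for the growth inhibition reported for compound-exposed, repair-deficient yeast.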

[2] = NCI Yeast Anticancer Drug Screen. Data for the mec2-1 strain (AID 157); details: S. cerevisiae mec2-1 strain, hits give high values
In short: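 Readout is yeast growth inhibition, normalised to vehicle-treated controls, in the mec2-1 strain exposed to compound.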

[3] = NCI Yeast Anticancer Drug Screen. Data for the sgs1 mgt1 strain (AID 161);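 also: 0% = growth of cultures given vehicle only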; details: S. cerevisiae sgs1 mgt1 strain, hits give high values
In short: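 Percent growth inhibition was derived by comparing compound-exposed mutant yeast with vehicle-exposed cultures. The strain carries alterations in DNA damage repair.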

[4] = NCI Yeast Anticancer Drug Screen. Data for the cln2 rad14 strain (AID 165);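 also: 0% = growth equal to vehicle treated cultures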; details: S. cerevisiae cln2 rad14 strain, hits give high values
In short: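 Relative to vehicle controls, growth inhibition of compound-treated cln2 rad14 yeast was recorded.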

[5] = NCI Yeast Anticancer Drug Screen. Data for the bub3 strain (AID 167); details: S. cerevisiae bub3 mutant strain, hits give high values
In short: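 Mutant yeast screening strain plus compound; vehicle-treated cultures serve as the 0% inhibition reference.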

[6] = NCI Yeast Anticancer Drug Screen. Data for the mlh1 rad18 strain (AID 175); details: S. cerevisiae mlh1 rad18 strain growth inhibition, hits give high values
In short: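 Test agents were incubated with a yeast strain of defined genotype (DNA damage repair defect). Inhibition of growth was derived by comparison with vehicle-exposed cultures.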

[7] = at 5.0 µM (retest, dose inferred, filed as 0.5)
[8] = at 50.0 µM (retest, dose inferred, filed as 5.0)

Row | SMILES | growth inhibition [1, 7] | growth inhibition [1, 8] | growth inhibition ([1]; at 50.0 µM) | growth inhibition [2, 7] | growth inhibition [2, 8] | growth inhibition ([2]; at 50.0 µM) | growth inhibition [3, 7] | growth inhibition [3, 8] | growth inhibition ([3]; at 50.0 µM) | growth inhibition [4, 7] | growth inhibition [4, 8] | growth inhibition ([4]; at 50.0 µM) | growth inhibition [5, 7] | growth inhibition [5, 8] | growth inhibition ([5]; at 50.0 µM) | growth inhibition [6, 7] | growth inhibition [6, 8] | growth inhibition ([6]; at 50.0 µM)
1 | O=[N+]([O-])c1ccc(C2C3CC4C(OOC42)C3I)cc1 (stereo not drawn) | 0% | 20% | 23.5% | 0% | 9% | 18.1% | -4% | 12% | 32.8% | -1% | -7% | -27.4% | 28% | 98% (active) | 97.2% (active) | 0% | 27% | 31.4%
2 | CC/C=C/c1cc2c(cc1O)CCC1C2CC[C@@]2(C)C1CC[C@@H]2O (stereo partly drawn) | -16% | 98% (active) | 78% (active) | -15% | 98% (active) | 81.7% (active) | -23% | 97% (active) | 88.6% (active) | -24% | 98% (active) | 88.7% (active) | -23% | 98% (active) | 88.5% (active) | -16% | 98% (active) | 90.5% (active)
3 | Nc1nc(N)c(-c2ccc(Cl)c(Cl)c2)c(COc2ccc(CNC(=O)Nc3cccc(S(=O)(=O)F)c3)cc2Cl)n1 | 2% | 11% | 26.8% | -5% | 10% | 58.9% | -4% | 6% | 74.8% (active) | -6% | 11% | -4.6% | 0% | 20% | 13.2% | 2% | 42% | 66.4%
4 | [pH]1p2[pH]p3p1p3[pH]2.c1cc[c]([Ge]([c]2ccccc2)[c]2ccccc2)cc1.c1cc[c]([Ge]([c]2ccccc2)[c]2ccccc2)cc1.c1cc[c]([Ge]([c]2ccccc2)[c]2ccccc2)cc1 | 10% | 82% (active) | 2.35% | 20% | 74% (active) | 59.3% | 18% | 78% (active) | 4.75% | 8% | 44% | 37.8% | 9% | 66% | -1% | 19% | 71% (active) | 18.4%
5 | CNC1C(O)CC(OC2C/C=C(\C)C/C(C)=C/C=C/CCC(C)CNC(=O)/C=C/C=C/C2C)OC1C (stereo not drawn) | -6% | 99% (active) | 14.4% | 19% | 100% (active) | 63.1% | 31% | 100% (active) | 98.3% (active) | -14% | 99% (active) | 99.2% (active) | 20% | 100% (active) | 99.5% (active) | 18% | 100% (active) | 99.1% (active)
6 | Clc1cc[c]([Tl][c]2ccc(Cl)cc2)cc1 | 94% (active) | 98% (active) | 22.9% | 97% (active) | 100% (active) | 11.2% | 90% (active) | 99% (active) | 82.8% (active) | 92% (active) | 97% (active) | 94.3% (active) | 95% (active) | 98% (active) | 89.7% (active) | 94% (active) | 98% (active) | -1.3%
